Test results taken from PubChem BioAssay AID623868 (Vanderbilt High Throughput Screening Facility, 2012).
The whole screen tested about 2,100 compounds, of which about 760 (36%) were called active. Only a sample is shown. Values without a mark were called inactive.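 The calls were made as follows: active = thallium-flux fluorescence traces judged by eye to show enhanced or reduced glutamate response, manual score 1 or -1, so both directions (some results past the limit were not filed as active); inactive = the rest, including fluorescent or raised-baseline compounds.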

Experiment: thallium influx changes without GIRK channels – cell-based, HEK-293 rmGlu8, no GIRK, thallium flux, counter-screen for GIRK activator project, confirmation (AID 623868);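 also: extra codes mark interference with 3 for fluorescent and 4 for baseline rise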
Conditions: thallium flux fluorescence, at 10 µM, actives lie on both sides
For `Cc1ccccc1C1=NCC(=S)Nc2ccc(Cl)cc21`, the manual score was 1 (active).
`C/C(=N\Nc1ccccc1)c1c(O)n(C)c(=O)n(C)c1=O` gave a manual score of 0.
Compound `CNC(=O)OCCc1nccn1C` has a manual score of 0.5.
Work on `CCN(c1ccc(C(O)(C(=O)OC)C(F)(F)F)cc1)S(=O)(=O)c1ccc(C)cc1` (stereo not given) yielded a manual score of 0.
`CCCCn1c(C)c(C(=O)OCC)c2c(CN3CCOCC3)c(O)ccc21` gave a manual score of 0.
With `CCN(CC)CCNCC(=O)Nc1ccc(Cl)cc1C(=O)c1ccccc1` the manual score was 0.
Compound `O=c1cc(C(F)(F)F)c2cc3c4c(c2o1)CCCN4CCC3` has a manual score of 3.
In the case of `O=C(c1ccccc1)c1cn(CC(=O)N2CCOCC2)c2ccccc12`, the manual score is reported as -0.5.
Work on `O=C(Nc1ccc(Cl)cc1)Nc1nccs1` yielded a manual score of 0.
In the case of `O=C(Cc1ccccc1)N1CCN(C/C=C/c2ccccc2)CC1`, the manual score is reported as 0.
Compound `Nc1c(C(=O)OC2CCCCC2)c2nc3ccccc3nc2n1CC1CCCO1` (stereo not given) has a manual score of -0.5.
Work on `Cc1ccc(OCC(=O)NCCN2CCN(C(=O)COc3ccc(C)cc3)CC2)cc1` yielded a manual score of 0.
`Cn1cccc1CNCCc1ccccc1` gave a manual score of 0.
In the case of `COc1cc(-n2c(=S)[nH]c3ccccc3c2=O)c(Cl)cc1Cl`, the manual score is reported as 1 (active).
Compound `CCOC(=O)C(O)(c1ccc(N(CC)S(=O)(=O)c2ccc(C)cc2)cc1)C(F)(F)F` (stereo not given) has a manual score of 0.
`Cc1ccc2nc(N3CCC(C(=O)N4CCC5(CC4)OCCO5)CC3)sc2c1` gave a manual score of 0.
For `C=CCOC(=O)COc1cc(C)cc2oc(=O)c3c(c12)CCC3`, the manual score was -0.5.
In the case of `N=c1sc2c(n1Cc1ccccc1)CCCC2`, the manual score is reported as 0.
In the case of `S=C1CN=C(c2ccccc2Cl)c2cc(Cl)ccc2N1`, the manual score is reported as 1 (active).
With `CC(C)CCn1c(=O)c(C(=O)Nc2ccccc2S(N)(=O)=O)c(O)c2ccccc21` the manual score was 0.
Compound `Fc1ccc(NC2=NCCS2)cc1Cl` has a manual score of 0.
For `Cc1nn(C)cc1/C=C1/CC2C3CC=C4CC(O)CCC4(C)C3CCC2(C)C1=O` (stereo not given), the manual score was 0.
With `CC(C)Oc1cc(-n2c(=S)[nH]c3ccccc3c2=O)c(Cl)cc1Cl` the manual score was 1 (active).
For `S=C1CN=C(c2ccccc2)c2cc(Cl)ccc2N1`, the manual score was 1 (active).
Compound `c1ccc2c(CNC3CCCCC3)c[nH]c2c1` has a manual score of 0.
